# High-throughput results: PubChem, National Center for Advancing Translational Sciences (NCATS)
# Most compounds without a hit are left out; they make up all but 2.7% or so of the library.
# GLP1R cytotox: cytotoxicity in counter-screen for GLP-1R inverse agonists. HEK293 cAMP-luciferase reporter cells, luminescence, 24 h. AID 624418. 410,000 tested, 0.13% active. Potency, µM (highest dose often 38.3 µM), most hits filed as inhibitors;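 also: loss of luciferase light is scored as toxicity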
#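 1536-well qHTS counterscreen of the MLSMR; 200 cells/uL, 12 h pre-incubation, 23 nL cpd, 24 h at 37 deg C 5% CO2, luciferase detection reagent, 12 min RT, luminescence. Inhibition = undesired.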
# GLP1R inv ag: inverse agonists of human GLP-1 receptor. 410,000 tested, 1.6% active. HEK293 GLP-1R CRE-luciferase, luminescence, 24 h; GLP-1R form is constitutively active. P43220. AID 624417. Potency, µM (series often up to 38.3 µM), actives largely listed as inhibitors; also: nearly all actives have a fitted effect of over 55% in size
#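 Readout was luciferase luminescence, measured 12 min after detection reagent at room temperature. Beforehand, GLP-1R reporter HEK293 cells had sat 12 h, then received compounds for 24 hr at 37 deg C.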
# rTrxR1 inhibitor: blocks rat thioredoxin reductase 1. O89049. recombinant rTrxR1, NADPH fluorescence consumption, selenite substrate. Potency, µM (top dose mostly 114 µM), usual class: inhibitors. 390,000 tested, 1% active; also: nearly all actives have a fitted effect of over 65% in size
# Target sequence (O89049 whole entry, looked up): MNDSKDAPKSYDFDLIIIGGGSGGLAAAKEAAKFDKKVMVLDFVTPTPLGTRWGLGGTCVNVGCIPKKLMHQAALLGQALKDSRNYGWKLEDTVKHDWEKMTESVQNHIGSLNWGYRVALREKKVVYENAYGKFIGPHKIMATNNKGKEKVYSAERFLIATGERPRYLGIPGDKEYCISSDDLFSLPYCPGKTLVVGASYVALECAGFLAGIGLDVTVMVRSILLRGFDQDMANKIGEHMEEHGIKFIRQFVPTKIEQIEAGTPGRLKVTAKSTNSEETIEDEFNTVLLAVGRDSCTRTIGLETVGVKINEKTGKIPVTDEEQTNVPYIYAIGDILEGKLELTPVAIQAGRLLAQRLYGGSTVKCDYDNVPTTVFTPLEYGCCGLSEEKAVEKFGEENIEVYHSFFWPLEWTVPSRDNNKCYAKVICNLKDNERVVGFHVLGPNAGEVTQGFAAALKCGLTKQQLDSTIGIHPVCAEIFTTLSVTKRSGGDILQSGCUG
#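 Rat TrxR1 (90 nM in the dispensed reagent) was pre-reduced with 400 uM NADPH for 5 min at room temperature, then incubated with compound for 15 min. After 400 uM selenite was added, NADPH fluorescence (Ex 340/Em 450 nm) was followed for 8 min.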
# mIDH1 inhibitor: human IDH1 R132H inhibition | 390,000 tested, 0.093% active | Potency, µM (highest dose often 76.6 µM), most hits filed as inhibitors | IDH1-R132H enzyme, NADPH consumption, diaphorase/resazurin fluorescence; also: nearly all actives have a fitted effect of over 65% in size
#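 IDH1-R132H (0.5 ug/mL) preincubated 30 min with compound, then NADPH (0.016 mM) and alpha-KG (2 mM) added; 80 min at RT, pH 7.5. Remaining NADPH coupled via diaphorase/resazurin to fluorescence (540/590 nm); concentration-response curves normalized to no-enzyme control.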
# GLP1R ag: activates the human GLP-1 receptor; HEK293 GLP-1R CRE-luciferase, luminescence, 4-6 h; cells express a hypersensitive GLP-1R form; Potency, µM (titrated, usually from 45.6 µM), actives largely listed as activators; 380,000 tested, 0.007% active
# TrxR1 substrate: substrates of rat thioredoxin reductase 1 | Potency, µM (doses to about 114 µM) | 390,000 tested, 0.01% active | purified TrxR1 substrate turnover, NADPH consumption readout | O89049 | AID 588456; also: nearly all actives have a fitted effect of over 50% in size
#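 Rat TrxR1, dispensed at 90 nM, was prereduced with 400 uM NADPH (final) for 5 min at ~22 deg C, then incubated with compound 15 min before 400 uM selenite. A first-read NADPH fluorescence drop versus no-compound background flagged substrates.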
# Hits are given with their value; i = inactive; ? = inconclusive; nt = no result shown; [ ] = dose if it differs, or a comment. Calls follow the shape of the dose curve; as a rule, active = well fitted curve in the direction sought with a large enough effect; inconclusive = small, poorly fitted or top-dose-only effect, or another doubt; inactive = no such curve, though single readings can be large; an effect the other way counts as inactive or inconclusive.
SMILES,GLP1R cytotox,GLP1R inv ag,rTrxR1 inhibitor,mIDH1 inhibitor,GLP1R ag,TrxR1 substrate
Cc1csc(NCC(=O)c2c(C)[nH]c3ccccc23)n1,nt,nt,i,nt,nt,i
CCc1ccccc1N(C(=O)CNC(=O)c1ccco1)C(C(=O)NC1CCCC1)c1cccnc1 (configuration not stated),i,i,i,i,i,i
COc1ccc(NC(=O)c2ccc(CN3CCc4ccccc4C3)cc2)c(OC)c1,i,?,i,i,i,i
NC(=S)n1[nH]c(-c2ccc([N+](=O)[O-])cc2)c(N=Nc2ccc(Cl)cc2)c1=O,?,10µM,i,i,i,i
CCCCn1c(=O)[nH]c(=O)c2c1nc(Cn1ncc(Cl)c(Cl)c1=O)n2CCC,i,?,50µM,i,i,i
Cc1cccc(NC(=S)NNC(=O)COc2ccc(Cl)cc2Cl)c1,i,i,i,i,i,i
CCN(CC)c1ccc(/C=C/c2ccncc2)cc1,nt,nt,?,nt,nt,i
COc1cc(-c2nnc(SCC(=O)N3c4ccccc4Sc4ccccc43)o2)cc(OC)c1OC,i,1.26µM,i,i,i,i
CCOc1ccc(-c2nonc2NC(=O)c2oc3ccc(Br)cc3c2C)cc1,i,?,i,i,nt,i
O=C(COc1ccc(-c2nnc(N3CCCCC3)c3ccccc23)cc1)N1CCCCC1,i,10µM,i,i,i,i
Cc1ccc(/C=C/C(O)=C2/C(=O)N(C)C3(C)CC2c2ccccc2O3)cc1 (configuration not stated),i,2.2µM,i,i,i,i
c1ccc(COc2cccc(-c3cc4nc(NCCOc5ccccc5)ccn4n3)c2)cc1,i,10µM,nt,nt,i,nt
c1cc2c3c(c1)CCC[N+]3(C1CCCCC1)CCC2,nt,nt,i,nt,nt,i
CN(C)c1ccc(CNC(=O)C2COc3ccccc3C2)cc1 (configuration not stated),i,i,i,i,nt,i
O=C(NCc1ccccn1)c1ccc(Cl)cc1Cl,i,i,i,i,i,i
O=C(N/N=C/c1ccccc1F)c1ccccc1OCc1ccccc1,i,7.9µM,i,i,i,i
CCc1ccc(NC(=S)NC(=O)c2c(-c3ccccc3Cl)noc2C)cc1,i,10µM,i,i,i,i
CCN(CC)CCNC1=NCCn2c1cc1cc(OC)ccc12,i,2.8µM,i,i,i,i
COc1ccc(C2c3[nH]c4ccccc4c3C[C@H]3C(=O)N(C4CCN(Cc5ccccc5)CC4)CC(=O)N23)cc1OC (some centres not stated),i,13µM,i,i,i,i
CCOC(=O)c1c(C)oc2ncnc(N3CCN(c4ccccc4OC)CC3)c12,i,i,i,i,nt,i
COc1cc(C)c(Cl)cc1S(=O)(=O)NCc1ccco1,i,?,i,i,i,i
Cc1ccc(NC(=S)NCC23C=CC(O2)C2C(=O)N(c4ccc(C)cc4)C(=O)C23)cc1 (configuration not stated),i,?,10µM,i,i,i
CC(=O)Nc1nc2n(n1)C(c1ccc(F)cc1)C=C(c1ccccc1)N2 (configuration not stated),i,i,?,i,i,i
Cc1cc(O)c(C(c2ccccc2)N2CCCCC2)c(=O)n1Cc1ccco1 (configuration not stated),i,i,i,i,nt,i
COc1ccc(Nc2cc(C)c3cc(NC(=O)COc4cccc(C)c4)ccc3n2)cc1,i,10µM,i,i,i,i
O=C(Nc1ccc2c(c1)OCO2)c1cc(C2CCCCN2C(=O)CCCc2ccccc2)on1 (configuration not stated),i,8.9µM,nt,nt,i,nt
COc1ccc(C2=C(C)C(=NCCCN3CCN(c4cc(Cl)ccc4C)CC3)NS2(=O)=O)cc1,i,8.9µM,i,i,nt,i
COc1ccc(C(NC(=O)/C=C/c2ccco2)c2ccc(OC)cc2)cc1,i,i,25µM,i,i,i
CCOC(=O)c1ccc(NC(=O)c2c(NC(C)=O)sc3c2CCC(C)C3)cc1 (configuration not stated),i,i,i,i,nt,i
CCN(CC)CCNC(=O)COc1ccc(OC)cc1,i,i,i,i,i,i
